Most compounds without a hit are left out; they make up all but 8.2% or so of the library.
KB-3-1 tox: kills parental KB-3-1 adenocarcinoma cells; KB-3-1 viability, CellTiter-Glo ATP luminescence, 72 h; Potency, µM (top dose mostly 46.1 µM), usual class: cytotoxic; hit rate 1.4% among 400,000; AID 1347075; also: % is scaled to controls: 0 for no effect and ±100 for the full control effect; nearly all actives have a fitted effect of over 60% in size
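72 h, 37 °C compound treatment of KB-3-1 parental cells; CellTiter-Glo added, 10 min, luminescence read. Data corrected against DMSO-only plates and normalized before curve fitting.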
ELG1 repair inh: ELG1-dependent DNA repair inhibition; HEK293T ELG1-luciferase reporter, luminescence, 16 h; DNA damage induced by 5-fluorouridine; Potency, µM (titrated, usually from 46.1 µM), without a hit: top-dose activity change, negative = inhibition, hits mostly inhibitors; hit rate 2.3% among 330,000; also: % is scaled to controls: 0 for no effect and ±100 for the full control effect; nearly all actives have a fitted effect of over 55% in size
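5-Fluorouridine DNA damage + compound/DMSO, 2,000 cells/well, 16 h, 37 °C/5% CO2. ONE-Glo, 30 min RT, luminescence. Readout = decrease in reporter signal.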
SW480 rereplic: inducers of DNA re-replication in SW480 colon cancer cells; SW480 DNA re-replication, Hoechst DNA content imaging, 48 h; Potency, µM (titrated, usually from 46.1 µM), for inactives: at the top dose re-replication activation, most hits filed as activators; hit rate 1.8% among 340,000; also: % of control where 0% means no effect; nearly all actives have a fitted effect of over 55% in size
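First, 250 cells per well were seeded. Next, compound or vehicle (23 nL) was pinned in, plates sat 48 hr at 37 C. Finally Hoechst was added for 40 min before fluorescence scanning.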
MCF10A rerep: induces DNA re-replication in MCF 10a normal breast cells | Potency, µM (titrated, usually from 46.1 µM), inactives show at the top dose activity, positive = re-replication, most hits filed as activators | MCF 10A DNA re-replication, Hoechst nuclear intensity, 48 h | AID 624296 | hit rate 2.9% among 350,000; also: % of control where 0% means no effect; nearly all actives have a fitted effect of over 50% in size
KB-V1 MDR tox: KB-V1 MDR subline cytotoxicity. KB-V1 MDR cells viability, CellTiter-Glo, 72 h. Potency, µM (titrated, usually from 46.1 µM), usual class: cytotoxic. hit rate 3.4% among 400,000; also: % is scaled to controls: 0 for no effect and ±100 for the full control effect; nearly all actives have a fitted effect of over 60% in size
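Readout: CellTiter-Glo luminescence, 10 min after addition. Cells: KB-V1 MDR subline, 72 h at 37 degrees C with compound. Analysis: corrected, normalized data fitted to concentration-effect curves.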
Starred values were filed as active, the others as inactive; i = inactive; ? = inconclusive; / = no result shown; [ ] = another dose, or the depositor's remark. Calls follow the shape of the dose curve; as a rule, active = well fitted curve in the direction sought with a large enough effect; inconclusive = small, poorly fitted or top-dose-only effect, or another doubt; inactive = no such curve, though single readings can be large; an effect the other way counts as inactive or inconclusive. Potency is read from the fitted curve at half-maximal effect.

SMILES	KB-3-1 tox	ELG1 repair inh	SW480 rereplic	MCF10A rerep	KB-V1 MDR tox
O=C(/C=C/c1ccc2c(c1)OCO2)Nc1cccc([S+](=O)([O-])Nc2ccccc2F)c1	i	/	/	/	i
CCC(=O)c1ccc(/C=C/c2nc3ccccc3n2C)o1	i	?	18µM*	8.2µM*	i
Cc1ccc(NC(=S)N/N=C/c2ccc(OCCC(C)C)cc2)c(C)c1	i	-13%	-2%	?	16µM*
CN(C)CCCNC(=O)C[C@H]1C[C@H](C(=O)N2CCCCC2)[C@@]2(C)c3[nH]c4cc(-c5ccco5)ccc4c3CCN2C1=O	i	15%	2.1µM*	?	i
Cc1cc(C)cc(N(CCC(=O)Nc2nnc(C)s2)S(=O)(=O)c2ccc(Cl)cc2)c1	?	?	17%	?	23µM*
CCCNC(=O)N1[C@H](c2cccs2)[C@@H](C)C(=O)[C@@H](C)[C@@H]1c1cccs1	i	/	/	/	i
Cc1nn(-c2cccc(Cl)c2)c2nc(-c3ccncc3)cc(C(=O)N3CCOCC3)c12	i	?	?	?	i
CCCOc1ccc(C(=O)Nc2cc(-c3nc4ccccc4[nH]3)ccc2C)cc1	i	/	/	/	i
O=C(CCNC(=O)c1ccccc1Cl)Nc1cccc(S(=O)(=O)N2CCCCC2)c1	i	?	-6%	6%	i
CCOc1ccc(S(=O)(=O)n2cc(-c3ccccc3)c(N)n2)cc1	i	28%	-1%	-6%	i
COc1ccc(C(=O)N2CCN(c3ccc(NC(=O)c4cccs4)cc3)CC2)cc1	/	12µM*	0%	3%	/
CN(C)c1ncnc2c1C(c1ccccc1)C(C)(C)O2 (stereo unspecified)	i	/	-1%	3%	18µM*
COc1ccc(C2C(C#N)=C(N)Oc3c2ccc2cccnc32)cc1OC (stereo unspecified)	2.6µM*	2%	1.6µM*	4.6µM*	i
COc1ccc(-c2nc3scc(CCNC(=O)Cc4ccc(F)cc4)n3n2)cc1	?	/	/	/	i
CC(C)=CCc1c(O)cc2c(=O)c3ccc(O)cc3oc2c1O	i	/	3%	15%	?
Cc1ccc(S(=O)(=O)Nc2nc(-c3ccccc3)cs2)cc1	i	-5%	-3%	-1%	i
N=c1c(C(=O)NCCN2CCOCC2)cc2c(=O)n3ccccc3nc2n1CCc1ccccc1	i	7%	10µM*	?	i
CCCCNC(=O)c1c(N)n(/N=C/c2ccccn2)c2nc3ccccc3nc12	/	-1%	/	/	/
Cc1ccc(-c2csc(/C(C#N)=C(\O)CCl)n2)cc1	i	?	6%	16µM*	i
CCCCOc1ccc(S(=O)(=O)NC(=O)C2(C)CCN2C(=O)Cc2cccs2)cc1 (stereo unspecified)	i	/	/	/	i
Cc1cc(Nc2ccccc2)nc(-c2ccccc2O)n1	i	8%	1%	?	i
COc1ccc(CNC(=O)C2CC(c3ccc(F)cc3)=NO2)cc1 (stereo unspecified)	i	2%	-4%	?	i
NS(=O)(=O)c1ccc2c(c1)C(=NO)c1cc(S(N)(=O)=O)ccc1-2	i	12%	-2%	1%	?
CCC(=O)Oc1ccc(C/C(=N\O)c2ccc(O)cc2O)o1	i	?	?	15µM*	i
CCN(CC)CCNC(=O)/C(=C/c1cn(CC)c2ccccc12)NC(=O)c1cc(OC)c(OC)c(OC)c1	i	13%	-21%	0.65µM*	i
SMILES	KB-3-1 tox	ELG1 repair inh	SW480 rereplic	MCF10A rerep	KB-V1 MDR tox
Cc1ccc(S(=O)(=O)c2cn(Cc3ccccc3)c3cc(N4CCOCC4)c(F)cc3c2=O)cc1	i	/	/	/	i
O=[N+]([O-])c1ccc(N/N=C/c2ccc(OCc3cccc4ccccc34)cc2)nc1	?	?	21µM*	?	i
CC(=O)N1Cc2cc(C(=O)NCC(F)(F)F)nc(-c3cccc(-c4cccnc4)c3)c2[C@@H]1CCO	4.1µM*	/	/	/	i
Cc1nn(Cc2ccc(C(=O)N3N=C(C(F)F)CC3(O)C(F)F)o2)c(C)c1[N+](=O)[O-] (stereo unspecified)	i	?	0%	3%	?
COc1ccc(/C=C2\CCc3ccccc3C2=O)cc1Cn1nc(C)cc1C	?	-24%	?	?	18µM*
CCOC(=O)c1nnc(-c2ccc(C)cc2)nc1Oc1ccccc1Cl	i	5%	?	2.3µM*	i
CC(Oc1cc(Cl)ccc1Cl)C(=O)N/N=C\c1ccnn1C (stereo unspecified)	i	-9%	-7%	13%	18µM*
O=C(c1nc[nH]c1C(=O)N1CCc2ccccc2C1)N1CCc2ccccc2C1	i	?	-9%	14%	i
Cc1cc(C)c(NC(=O)Cn2nnc(-c3ccccc3)n2)c(C)c1	i	/	/	/	i
O=C(Nc1ccc2[nH]c3c(c2c1)CCCC3)c1ccco1	?	4.5µM*	-2%	-1%	i
CSC(SC)=C(C#N)C(=O)c1ccccc1	i	-16%	?	23µM*	?
O=C(COc1ccc(-c2ccccc2)cc1)N1CCN(S(=O)(=O)Cc2ccccc2)CC1	3.7µM*	?	?	1%	4.6µM*
CCS(=O)(=O)c1ccc(O)c(NC(=O)Nc2ccc(C(C)(C)C)cc2)c1	i	15µM*	-17%	8%	i
COc1cc(OC)c(/C=N/n2c(C)nnc2C)c(OC)c1	i	-4%	-120%	26µM*	i
COC(=O)c1ccc(OCC(=O)c2ccc(O)cc2O)cc1	?	?	-5%	1%	23µM*
CC(=O)c1ccc(OCC(=O)N(C2CCCCC2)C2CCS(=O)(=O)C2)cc1 (stereo unspecified)	i	1%	-9%	4%	i
CN1CCCN(C(=O)c2ccc(Br)cc2)CC1	i	-7%	-2%	0%	i
O=C(NCc1ccccc1)c1ccc(NC(=O)c2nsc3ccccc23)cc1	i	/	/	/	i
CCCCc1c(-c2ccccc2OC)ncn1C1CCCC1	18µM*	/	/	/	13µM*
CC(C)C[C@H]1COc2cc(N(C)CCO)ccc2S(=O)(=O)N1	i	/	/	/	?
CN(C)c1ccc(C2CC(c3cccc(NS(C)(=O)=O)c3)=NN2C(=O)c2ccccc2)cc1 (stereo unspecified)	i	?	7%	-1%	i
Oc1c(C(Nc2nccs2)c2ccc(C(F)(F)F)cc2)ccc2cccnc12 (stereo unspecified)	?	2.6µM*	1.3µM*	?	?

Assay outcomes: PubChem, National Center for Advancing Translational Sciences (NCATS)
